From the supplement of paper PMC8728848
The entries come from a sample that favours the strongest signals as a whole.

B1: AntigenI/IIA3VP1 (Streptococcus mutans), C9E3B4 (protein)
chain: AANEADYQAKLTAYQTELARVQKANADAKAAYEAAVAANNAANAALTAENTAIKKRNADAKADYEAKLAKYQADLAKYQKDLADYPVKLKAYEDEQASIKAALAELEKHKNEDGNLTEPSAQNLVYDLEPNANLSLTTDGKFLKASAVDDAFSKSTSKAKYDQKILQLDDLDITNLEQSNDVASSMELYGNFGDKAGWSTTVSNNSQVKWGSVLLERGQSATATYTNLQNSYYNGKKISKIVYKYTVDPKSKFQGQKVWLGIFTDPTLGVFASAYTGQVEKNTSIFIKNEFTFYDEDGKPINFDNALLSVASLNREHNSIEMAKDYSGKFVKISGSSIGEKNGMIYATDTLNFKQGEGGSRWTMYKNSQAGSGWDSSDAPNSWYGAGAIKMSGPNNYVTVGATSATNVMPVSDMPVVPGKDNTDGKKPNIWYSLNGKIRAVNVPKVTKEKPTPPVKPTAPTKPTYETEKPLKPAPVAPNYEKEPTPPTRLEHHHHHH
B2: BC2LB (Burholderia cenocepacia), B4EH85_BURCJ (protein)
chain: MGSSHHHHHHSSGENLYFQGHMSQPFTHDDLYALLQLAGNDATAVQANGDQAVLDRMRQFMTAQLVEKLPQYDVFVDIATIPYSFDVGSWQNKVKTDAAGEVVACTVTWAGAPGVLPGAAAKFGVGAVVNYFSKATPH

Assays:
Experiment in all cases: glycan array binding signal (z-score within array); higher = stronger binding
Conditions in all cases: glycan notation: IUPAC condensed, linker removed
[1] = target: Fuc(a1-2)Gal(b1-3)GlcNAc(b1-3)Gal(b1-4)Glc
Procedure, shortened: (§1)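 The binding signal is a Z-score computed within each array and averaged over linkers. Arrays of the same protein sequence at different concentrations or buffers were also averaged together. Data originate from 3228 arrays in the Consortium for Functional Glycomics database, kept only where the protein sequence was available.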

[2] = target: Fuc(a1-2)Gal(b1-3)GlcNAc6S
Procedure, shortened: as §1

[3] = target: Fuc(a1-2)Gal(b1-3)[Fuc(a1-4)]GlcNAc
Procedure, shortened: as §1

[4] = target: Fuc(a1-2)Gal(b1-4)Fuc(a1-3)]GlcNAc(b1-2)Man(a1-3)[Fuc(a1-2)Gal(b1-4)[Fuc(a1-3)]GlcNAc(b1-2)Man(a1-6)]Man(b1-4)GlcNAc(b1-4)GlcNAc
Procedure, shortened: as §1

[5] = target: Fuc(a1-2)Gal(b1-4)GlcNAc(b1-3)[Fuc(a1-2)Gal(b1-4)GlcNAc(b1-6)]GalNAc
Procedure, shortened: as §1

[6] = target: Fuc(a1-2)Gal(b1-4)[Fuc(a1-3)]GlcNAc(b1-3)Gal(b1-4)[Fuc(a1-3)]GlcNAc
Procedure, shortened: as §1

[7] = target: Fuc(a1-2)[Gal(a1-3)]Gal(b1-4)GlcNAc(b1-2)Man(a1-3)[Fuc(a1-2)[Gal(a1-3)]Gal(b1-4)GlcNAc(b1-2)Man(a1-6)]Man(b1-4)GlcNAc(b1-4)[Fuc(a1-6)]GlcNAc
Procedure, shortened: as §1

[8] = target: Fuc(a1-3)[Gal(b1-4)]GlcNAc(b1-3)Gal(b1-4)[Fuc(a1-3)]GlcNAc(b1-3)Gal(b1-4)[Fuc(a1-3)]GlcNAc
Procedure, shortened: as §1

[9] = target: Fuc(a1-3)[Gal(b1-4)]GlcNAc(b1-3)GalNAc
Procedure, shortened: as §1

[10] = target: Gal(a1-3)Gal(b1-3)GlcNAc(b1-2)Man(a1-3)[Gal(a1-3)Gal(b1-3)GlcNAc(b1-2)Man(a1-6)]Man(b1-4)GlcNAc(b1-4)GlcNAc
Procedure, shortened: as §1

[11] = target: Gal(a1-3)Gal(b1-3)GlcNAc(b1-3)GalNAc
Procedure, shortened: as §1

[12] = target: Gal(a1-3)Gal(b1-4)GlcNAc(b1-3)GalNAc
Procedure, shortened: as §1

[13] = target: Gal(a1-3)Gal(b1-4)[Fuc(a1-3)]GlcNAc(b1-2)Man(a1-3)[Gal(a1-3)Gal(b1-4)[Fuc(a1-3)]GlcNAc(b1-2)Man(a1-6)]Man(b1-4)GlcNAc(b1-4)GlcNAc
Procedure, shortened: as §1

[14] = target: Gal(a1-4)Gal(b1-4)GlcNAc(b1-3)Gal(b1-4)Glc
Procedure, shortened: as §1

Gal(a1-4)GlcNAc = target: Gal(a1-4)GlcNAc
Procedure, shortened: as §1

Gal(b1-2)Gal = target: Gal(b1-2)Gal
Procedure, shortened: as §1

[15] = target: Gal(b1-3)GlcNAc(b1-2)Man(a1-3)[Gal(b1-3)GlcNAc(b1-2)Man(a1-6)]Man(b1-4)GlcNAc(b1-4)GlcNAc
Procedure, shortened: as §1

[16] = target: Gal(b1-3)GlcNAc(b1-3)Gal(b1-4)GlcNAc(b1-3)Gal(b1-4)GlcNAc(b1-2)[Gal(b1-3)GlcNAc(b1-3)Gal(b1-4)GlcNAc(b1-3)Gal(b1-4)GlcNAc(b1-6)]Man(a1-6)[Gal(b1-3)GlcNAc(b1-3)Gal(b1-4)GlcNAc(b1-3)Gal(b1-4)GlcNAc(b1-2)Man(a1-3)]Man(b1-4)GlcNAc(b1-4)[Fuc(a1-6)]GlcNAc
Procedure, shortened: as §1

Gal(b1-3)GlcNAc6S = target: Gal(b1-3)GlcNAc6S
Procedure, shortened: as §1

[17] = target: Gal(b1-3)[Fuc(a1-4)]GlcNAc(b1-6)GalNAc
Procedure, shortened: as §1

[18] = target: Gal(b1-4)GlcNAc(b1-2)Man(a1-3)[GlcNAc(b1-4)][Gal(b1-4)GlcNAc(b1-2)Man(a1-6)]Man(b1-4)GlcNAc(b1-4)GlcNAc
Procedure, shortened: as §1

[19] = target: Gal(b1-4)GlcNAc(b1-2)[Gal(b1-4)GlcNAc(b1-4)]Man(a1-3)[GlcNAc(b1-4)][Gal(b1-4)GlcNAc(b1-2)Man(a1-6)]Man(b1-4)GlcNAc(b1-4)GlcNAc
Procedure, shortened: as §1

[20] = target: Gal(b1-4)GlcNAc(b1-2)[Gal(b1-4)GlcNAc(b1-6)]Man(a1-6)[GlcNAc(b1-4)][Gal(b1-4)GlcNAc(b1-2)Man(a1-3)]Man(b1-4)GlcNAc(b1-4)GlcNAc
Procedure, shortened: as §1

[21] = target: Gal(b1-4)GlcNAc(b1-3)Gal(b1-4)GlcNAc
Procedure, shortened: as §1

[22] = target: Gal(b1-4)GlcNAc(b1-3)Gal(b1-4)GlcNAc(b1-3)Gal(b1-4)GlcNAc(b1-3)Gal(b1-4)GlcNAc(b1-2)Man(a1-3)[Gal(b1-4)GlcNAc(b1-3)Gal(b1-4)GlcNAc(b1-3)Gal(b1-4)GlcNAc(b1-3)Gal(b1-4)GlcNAc(b1-2)Man(a1-6)]Man(b1-4)GlcNAc(b1-4)[Fuc(a1-6)]GlcNAc
Procedure, shortened: as §1

[23] = target: Gal(b1-4)GlcNAc(b1-3)Gal(b1-4)GlcNAc(b1-3)Gal(b1-4)GlcNAc(b1-3)Gal(b1-4)GlcNAc(b1-3)Gal(b1-4)GlcNAc(b1-3)Gal(b1-4)GlcNAc(b1-2)Man(a1-3)[Gal(b1-4)GlcNAc(b1-3)Gal(b1-4)GlcNAc(b1-3)Gal(b1-4)GlcNAc(b1-3)Gal(b1-4)GlcNAc(b1-3)Gal(b1-4)GlcNAc(b1-3)Gal(b1-4)GlcNAc(b1-2)Man(a1-6)]Man(b1-4)GlcNAc(b1-4)GlcNAc
Procedure, shortened: as §1

[24] = target: Gal(b1-4)GlcNAc(b1-3)Gal(b1-4)GlcNAc(b1-6)[Gal(b1-3)]GalNAc
Procedure, shortened: as §1

[25] = target: Gal3S(b1-4)[Fuc(a1-3)]Glc6S
Procedure, shortened: as §1

Gal6P(b1-4)GlcNAc = target: Gal6P(b1-4)GlcNAc
Procedure, shortened: as §1

GalNAc(a1-3)GalNAc = target: GalNAc(a1-3)GalNAc
Procedure, shortened: as §1

[26] = target: Neu5Ac(a2-3)Gal(b1-3)[Neu5Ac(a2-6)]GalNAc
Procedure, shortened: as §1

Neu5Ac(a2-3)Gal(b1-4)Glc = target: Neu5Ac(a2-3)Gal(b1-4)Glc
Procedure, shortened: as §1

[27] = target: Neu5Ac(a2-3)Gal(b1-4)GlcNAc(b1-2)Man
Procedure, shortened: as §1

[28] = target: Neu5Ac(a2-3)Gal(b1-4)GlcNAc(b1-3)Gal(b1-4)GlcNAc(b1-3)[Neu5Ac(a2-3)Gal(b1-4)GlcNAc(b1-3)Gal(b1-4)GlcNAc(b1-6)]GalNAc
Procedure, shortened: as §1

[29] = target: Neu5Ac(a2-3)Gal(b1-4)GlcNAc(b1-3)GalNAc
Procedure, shortened: as §1

[30] = target: Neu5Ac(a2-3)Gal(b1-4)[Fuc(a1-3)]GlcNAc(b1-6)[Gal(b1-3)]GalNAc
Procedure, shortened: as §1

[31] = target: Neu5Ac(a2-6)Gal(b1-4)GlcNAc
Procedure, shortened: as §1

[32] = target: Neu5Ac(a2-6)Gal(b1-4)GlcNAc(b1-3)GalNAc
Procedure, shortened: as §1

[33] = target: Neu5Ac(a2-6)GalNAc(b1-4)GlcNAc
Procedure, shortened: as §1

[34] = target: Neu5Ac(a2-6)GlcNAc(b1-4)GlcNAc(b1-4)GlcNAc
Procedure, shortened: as §1

Row | Binder | glycan array binding signal (z-score) [1] | glycan array binding signal (z-score) [2] | glycan array binding signal (z-score) [3] | glycan array binding signal (z-score) [4] | glycan array binding signal (z-score) [5] | glycan array binding signal (z-score) [6] | glycan array binding signal (z-score) [7] | glycan array binding signal (z-score) [8] | glycan array binding signal (z-score) [9] | glycan array binding signal (z-score) [10] | glycan array binding signal (z-score) [11] | glycan array binding signal (z-score) [12] | glycan array binding signal (z-score) [13] | glycan array binding signal (z-score) [14] | glycan array binding signal (z-score) (Gal(a1-4)GlcNAc) | glycan array binding signal (z-score) (Gal(b1-2)Gal) | glycan array binding signal (z-score) [15] | glycan array binding signal (z-score) [16] | glycan array binding signal (z-score) (Gal(b1-3)GlcNAc6S) | glycan array binding signal (z-score) [17] | glycan array binding signal (z-score) [18] | glycan array binding signal (z-score) [19] | glycan array binding signal (z-score) [20] | glycan array binding signal (z-score) [21] | glycan array binding signal (z-score) [22] | glycan array binding signal (z-score) [23] | glycan array binding signal (z-score) [24] | glycan array binding signal (z-score) [25] | glycan array binding signal (z-score) (Gal6P(b1-4)GlcNAc) | glycan array binding signal (z-score) (GalNAc(a1-3)GalNAc) | glycan array binding signal (z-score) [26] | glycan array binding signal (z-score) (Neu5Ac(a2-3)Gal(b1-4)Glc) | glycan array binding signal (z-score) [27] | glycan array binding signal (z-score) [28] | glycan array binding signal (z-score) [29] | glycan array binding signal (z-score) [30] | glycan array binding signal (z-score) [31] | glycan array binding signal (z-score) [32] | glycan array binding signal (z-score) [33] | glycan array binding signal (z-score) [34]
1 | B1 | -1.26 | 0.457 | 0.481 | 4.68 | 0.339 | 0.17 | 3.1 | -0.372 | 2.64 | 3.47 | 2.79 | -1.15 | 0.993 | -0.067 | -0.879 | -0.551 | 0.099 | 5.61 | 0.094 | 3.1 | -0.555 | -0.31 | -0.581 | -0.087 | 3.27 | 3.91 | -0.398 | 3.68 | -1.28 | 0.327 |  |  |  |  |  |  |  |  |  | 
2 | B2 |  |  |  |  |  |  |  |  |  |  |  |  |  |  |  |  |  |  |  |  |  |  |  |  |  |  |  |  |  |  | 2.87 | 5.24 | 2.39 | -0.203 | -0.104 | -0.247 | -0.206 | 10.1 | -0.418 | -0.338
